# Inconclusive results are not listed. Activity calls are given as the source filed them. The calls were made as follows: active = hit-call score of the fitted dose curve at least 0.9, where 1 is the maximum; inconclusive = response in the unintended direction; inactive = score below 0.9.
# Target: human Dopamine Transporter (DAT), SLC6A3 (gene 6531) (UniProt Q01959)
# Experiment: NVS_TR_hDAT: NovaScreen (NVS) Transporter Assay for human Dopamine Transporter (DAT) (AID 2283374);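 also: activity means loss of bound radioligand signal relative to DMSO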
# Description: NVS_TR_hDAT is a biochemical, single-readout assay that uses extracted gene-proteins in a cell-free assay. Measurements were taken 1 hour after chemical dosing in a 96-well plate.NVS_TR_hDAT is one of one assay component(s) measured or calculated from the NVS_TR_hDAT assay. It is designed to make measurements of radioligand binding, a form of binding reporter, as detected with scintillation counting signals by Filter-based radiodetection technology.Data from the assay component NVS_TR_hDAT was analyzed into 1 assay endpoint. This assay endpoint, NVS_TR_hDAT, was analyzed in the positive analysis fitting direction relative to DMSO as the negative control and baseline of activity. Using a type of binding reporter, loss-of-signal activity can be used to understand changes in the binding as they relate to the gene SLC6A3. Furthermore, this assay endpoint can be referred to as a primary readout, because the performed assay has only produced 1 assay endpoint. To generalize the intended target to other relatable targets, this assay endpoint is annotated to the transporter intended target family, where the subfamily is neurotransmitter transporter.
# Binding assays used specific radioligands (tritiated, iodinated) with non-radioactive competitive displacement ligands in agonist or antagonist protocols (as indicated) and various reference compounds and inhibitors to titrate specific binding to receptors and transporters. Most enzyme assays (CYPs, kinases, phosphatases, proteases, HDACs) used recombinant protein and specific substrates (fluorescence mostly, some colorimetric and radioactive) and inhibitors, followed by a biochemical separation of substrate and product. All assays for the biochemical HTS were initially run in duplicate at a single concentration (10 uM for CYP450 assays and 25 uM for all others). […] Each assay was run with positive and negative controls, and concurrent controls on every plate. The follow-up (secondary) screen tested active chemical-pairs in concentration series, as well as a few additional assays not tested in the primary screen, some selected negative inactives, and several cases re-run in the concentration series for confirmatory purposes.
# Chain of human Dopamine Transporter (DAT), SLC6A3 (gene 6531) (Q01959 whole entry, looked up): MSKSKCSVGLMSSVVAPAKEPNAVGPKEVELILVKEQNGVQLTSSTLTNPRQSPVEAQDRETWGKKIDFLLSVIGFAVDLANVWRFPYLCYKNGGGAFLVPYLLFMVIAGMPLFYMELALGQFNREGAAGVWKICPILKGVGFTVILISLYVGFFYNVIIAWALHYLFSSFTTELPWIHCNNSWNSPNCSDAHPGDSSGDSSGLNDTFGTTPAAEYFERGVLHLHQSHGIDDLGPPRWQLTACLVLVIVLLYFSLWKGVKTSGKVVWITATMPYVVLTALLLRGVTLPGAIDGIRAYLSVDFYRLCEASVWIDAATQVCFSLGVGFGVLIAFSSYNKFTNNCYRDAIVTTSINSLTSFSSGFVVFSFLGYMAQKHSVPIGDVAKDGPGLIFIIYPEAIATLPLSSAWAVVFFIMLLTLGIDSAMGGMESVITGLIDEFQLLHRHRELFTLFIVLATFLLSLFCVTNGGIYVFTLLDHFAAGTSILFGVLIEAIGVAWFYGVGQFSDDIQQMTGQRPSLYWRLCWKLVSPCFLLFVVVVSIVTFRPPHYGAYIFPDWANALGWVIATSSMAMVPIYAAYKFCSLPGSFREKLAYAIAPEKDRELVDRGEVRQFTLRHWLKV
Structure (SMILES),AC50,outcome
CCN(CC)CCNc1ccc(CNC=O)c2sc3ccc(OC)cc3c(=O)c12,12.8 µM (active),
CC(C)CCCCCCOC(=O)CCCCC(=O)OCCCCCCC(C)C,,inactive
CC(C)(C)c1ccc(O)c(C(C)(C)C)c1,6.72 µM (active),
Cc1oc(-c2ccccc2)nc1CCOc1ccc(C[C@H](Nc2ccccc2C(=O)c2ccccc2)C(=O)O)cc1,5.28 µM (active),
Nc1cccc2c(N)cccc12,6.65 µM (active),
Oc1cc2ccccc2c2ccccc12,,inactive
CC[C@H](c1ccc(O)cc1)[C@@H](CC)c1ccc(O)cc1,0.461 µM (active),
CCCCCCCCCCCCCC[N+](C)(C)C,4.13 µM (active),
CC1=C(/C=C/C(C)=C/C=C/C(C)=C/C(=O)O)C(C)(C)CCC1,6.66 µM (active),
NC(=O)N(O)[C@@H]1C=C[C@H](Oc2cccc(Oc3ccc(F)cc3)c2)C1,0.489 µM (active),
CC(=O)NC1(c2cccc(F)c2)CCN(CC[C@@]2(c3ccc(Cl)c(Cl)c3)CN(c3ccccc3)C(=O)CO2)CC1,9.61 µM (active),
CCCOc1sc(C(=O)N2CCC(c3cc(CN)ccc3F)CC2)c(C)c1Br,1.19 µM (active),
CCCCCCCCCCCCc1ccccc1S(=O)(=O)O,16.6 µM (active),
CCCCCCCC(=O)O,,inactive
CCCOC(=O)c1ccc(O)cc1,15.3 µM (active),
CCC(=C(c1ccc(O)cc1)c1ccc(OCCN(C)C)cc1)c1ccccc1,1.48 µM (active),

# Source: PubChem BioAssay (EPA / NIEHS)
